For five compounds, outcome and AC50 results are on record in PubChem BioAssay (EPA / NIEHS).

Read-out in assay [1]: Tissue Factor, F3 (gene 2152)
The assay is described as follows: BSK_CASM3C_TissueFactor: BioMAP Diversity Plus: CASM3C Assay for Tissue Factor Biomarker Activity (AID 2283052).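 Also: cell surface tissue factor protein level read by ELISA.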 The conditions noted are these: primary human coronary artery smooth muscle cells; actives raise or lower the signal.

Read-out in assay [2]: Interferon-gamma inducible Protein 10 (IP10), CXCL10 (gene 3627)
Kind of assay: BSK_hDFCGF_IP10: BioMAP Diversity Plus: hDFCGF Assay for Interferon-gamma inducible Protein 10 (IP10) Biomarker Activity (AID 2283053). As to conditions: primary human foreskin fibroblasts; actives raise or lower the signal. An outline of the steps: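 ELISA read-out of IP-10 (CXCL10) from primary human skin fibroblasts, 24 h after compound addition. Gain or loss of signal versus DMSO baseline, bidirectional curve fitting.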

Read-out in assay [3]: Urokinase-type plasminogen activator receptor (uPAR), PLAUR (gene 5329)
Kind of assay: BSK_CASM3C_uPAR: BioMAP Diversity Plus: CASM3C Assay for Urokinase-type plasminogen activator receptor (uPAR) Biomarker Activity (AID 2283054).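 Also: cell-surface uPAR protein level quantified by ELISA.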 The conditions noted are these: primary human coronary artery smooth muscle cells; actives raise or lower the signal.

Read-out in assay [4]: Vascular cell adhesion molecule 1 (VCAM1), VCAM1 (gene 7412)
Kind of assay: BSK_CASM3C_VCAM1: BioMAP Diversity Plus: CASM3C Assay for Vascular cell adhesion molecule 1 (VCAM1) Biomarker Activity (AID 2283055).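 Also: VCAM-1 protein level quantified by ELISA on the cells.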 The conditions noted are these: primary human coronary artery smooth muscle cells; actives raise or lower the signal.

Read-out in assay [5]: Collagen III, COL3A1 (gene 1281)
Kind of assay: BSK_hDFCGF_CollagenIII: BioMAP Diversity Plus: hDFCGF Assay for Collagen III Biomarker Activity (AID 2283056). The conditions noted are these: primary human foreskin fibroblasts; actives raise or lower the signal. The gist of the method: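 Human foreskin fibroblast primary cultures sampled 24 h after dosing; Collagen III quantified by ELISA. Signal fitted bidirectionally against DMSO baseline.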

Read-out in assay [6]: Epidermal growth factor receptor (EGFR), EGFR (gene 1956)
Kind of assay: BSK_hDFCGF_EGFR: BioMAP Diversity Plus: hDFCGF Assay for Epidermal growth factor receptor (EGFR) Biomarker Activity (AID 2283057). As to conditions: primary human foreskin fibroblasts; actives raise or lower the signal. The gist of the method: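 ELISA readout of EGFR on human dermal fibroblasts (primary foreskin cells), 24 h post-dosing; bidirectional curve fit vs DMSO baseline, gain or loss of signal scored.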

Read-out in assay [7]: Interleukin-8 (IL8), CXCL8 (gene 3576)
Kind of assay: BSK_hDFCGF_IL8: BioMAP Diversity Plus: hDFCGF Assay for Interleukin-8 (IL8) Biomarker Activity (AID 2283058). The conditions noted are these: primary human foreskin fibroblasts; actives raise or lower the signal. The gist of the method:
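Primary human foreskin fibroblasts (hDFCGF system) dosed with chemical; IL-8 measured by ELISA 24 hours later. Bidirectional curve fitting relative to DMSO baseline; cytotoxicity tracked in parallel cultures by SRB total protein staining.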

Assay [8] can be described thus: BSK_hDFCGF_Proliferation: Cell Proliferation Assessment in the BioMAP Diversity Plus: hDFCGF Assay (AID 2283059).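 Also: curves fitted for both rise and fall of signal versus DMSO baseline.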 As to conditions: primary human foreskin fibroblasts. The gist of the method: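 This proliferation readout used SRB total-protein staining of human foreskin fibroblasts […], normalized to DMSO with bidirectional curve fitting.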
Read-out in assay [9]: Macrophage colony-stimulating factor (MCSF), CSF1 (gene 1435)
The assay is described as follows: BSK_hDFCGF_MCSF: BioMAP Diversity Plus: hDFCGF Assay for Macrophage colony-stimulating factor (MCSF) Biomarker Activity (AID 2283060). The conditions noted are these: primary human foreskin fibroblasts; actives raise or lower the signal. The gist of the method:
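Human foreskin fibroblast primary cultures; M-CSF measured by ELISA 24 hours after chemical dosing. Bidirectional fitting relative to DMSO, with overt cytotoxicity tracked by parallel SRB total-protein staining (0.1% SRB, 10% TCA fixation, 560 nm).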

The nature of assay [10]: BSK_hDFCGF_SRB: Viability Assessment in the BioMAP Diversity Plus: hDFCGF Assay (AID 2283061).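 Also: cells exposed to compound for 24 h before the read.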 As to conditions: primary human foreskin fibroblasts. The gist of the method:
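Human foreskin fibroblasts in 96-well plates were treated 24 h. Total protein was measured by 0.1% SRB staining after 10% TCA fixation, read at 560 nm. Data were fitted bidirectionally against DMSO.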

Read-out in assay [11]: TIMP metallopeptidase inhibitor 1 (TIMP1), TIMP1 (gene 7076)
The assay is described as follows: BSK_hDFCGF_TIMP1: BioMAP Diversity Plus: hDFCGF Assay for TIMP metallopeptidase inhibitor 1 (TIMP1) Biomarker Activity (AID 2283062). The conditions noted are these: primary human foreskin fibroblasts; actives raise or lower the signal. The gist of the method: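 Human foreskin fibroblast primary cultures dosed for 24 h; secreted/surface TIMP-1 quantified by ELISA. Bidirectional curve fitting against DMSO baseline; cytotoxicity tracked in parallel cultures by SRB total-protein staining.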

Read-out in assay [12]: Monokine induced gamma interferon (MIG), CXCL9 (gene 4283)
Kind of assay: BSK_hDFCGF_MIG: BioMAP Diversity Plus: hDFCGF Assay for Monokine induced gamma interferon (MIG) Biomarker Activity (AID 2283063). As to conditions: primary human foreskin fibroblasts; actives raise or lower the signal. An outline of the steps: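 MIG/CXCL9 measured by ELISA 24 h after dosing primary human skin fibroblasts. Activity fitted in both directions against DMSO controls. Cytotoxicity was checked in parallel cultures by SRB staining read at 560 nm.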

Read-out in assay [13]: Vascular cell adhesion molecule 1 (VCAM1), VCAM1 (gene 7412)
Kind of assay: BSK_hDFCGF_VCAM1: BioMAP Diversity Plus: hDFCGF Assay for Vascular cell adhesion molecule 1 (VCAM1) Biomarker Activity (AID 2283065). The conditions noted are these: primary human foreskin fibroblasts; actives raise or lower the signal. The gist of the method:
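Human foreskin fibroblast primary cells dosed with chemical, VCAM-1 measured by ELISA at 24 h. Bidirectional curve fitting relative to DMSO as negative control/baseline.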

Read-out in assay [14]: Plasminogen activator inhibitor-1 (PAI1), SERPINE1 (gene 5054)
The assay is described as follows: BSK_hDFCGF_PAI1: BioMAP Diversity Plus: hDFCGF Assay for Plasminogen activator inhibitor-1 (PAI1) Biomarker Activity (AID 2283066). The conditions noted are these: primary human foreskin fibroblasts; actives raise or lower the signal. The gist of the method:
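ELISA readout of PAI-1 from primary human skin fibroblast cultures, 24 h after compound addition. Gain or loss of signal was fitted bidirectionally against DMSO baseline.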

Read-out in assay [15]: Intercellular Adhesion Molecule 1 (ICAM1), ICAM1 (gene 3383)
Kind of assay: BSK_KF3CT_ICAM1: BioMAP Diversity Plus: KF3CT Assay for Intercellular Adhesion Molecule 1 (ICAM1) Biomarker Activity (AID 2283067). As to conditions: primary human keratinocytes with fibroblasts; actives raise or lower the signal. The gist of the method:
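Human keratinocyte–foreskin fibroblast co-culture was treated for 24 h. Cell-surface ICAM-1 was quantified by ELISA, fitted bidirectionally relative to DMSO. Cytotoxicity was checked in parallel cultures by SRB total-protein staining.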

Read-out in assay [16]: Interferon-gamma inducible Protein 10 (IP10), CXCL10 (gene 3627)
Kind of assay: BSK_KF3CT_IP10: BioMAP Diversity Plus: KF3CT Assay for Interferon-gamma inducible Protein 10 (IP10) Biomarker Activity (AID 2283068). The conditions noted are these: primary human keratinocytes with fibroblasts; actives raise or lower the signal. The gist of the method: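 Signal is secreted/surface IP-10 by ELISA in a human primary skin co-culture of keratinocytes and foreskin fibroblasts, taken 24 h post-dosing; DMSO served as negative control.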

Assay [17] in a line: BSK_KF3CT_SRB: Viability Assessment in the BioMAP Diversity Plus: KF3CT Assay (AID 2283069).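 Also: total protein by sulforhodamine B staining as a cytotoxicity measure.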 The conditions noted are these: primary human keratinocytes with fibroblasts. An outline of the steps:
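Cytotoxicity was gauged by SRB staining (0.1% SRB, 10% TCA fixation, 560 nm) of parallel cultures at 24 h. The cells were primary human skin keratinocytes co-cultured with fibroblasts, and activity was fitted in both directions against DMSO.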

Read-out in assay [18]: Interleukin-1 alpha (IL1a), IL1A (gene 3552)
Kind of assay: BSK_KF3CT_IL1a: BioMAP Diversity Plus: KF3CT Assay for Interleukin-1 alpha (IL1a) Biomarker Activity (AID 2283070). The conditions noted are these: primary human keratinocytes with fibroblasts; actives raise or lower the signal. An outline of the steps: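 IL-1a was detected by ELISA 24 h after chemical treatment of a co-culture of human skin keratinocytes and foreskin fibroblasts. Gain or loss of signal was fitted against the DMSO baseline.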

Read-out in assay [19]: TIMP metallopeptidase inhibitor 2 (TIMP2), TIMP2 (gene 7077)
The assay is described as follows: BSK_KF3CT_TIMP2: BioMAP Diversity Plus: KF3CT Assay for TIMP metallopeptidase inhibitor 2 (TIMP2) Biomarker Activity (AID 2283071). As to conditions: primary human keratinocytes with fibroblasts; actives raise or lower the signal. An outline of the steps:
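ELISA readout of TIMP-2 in keratinocyte plus foreskin fibroblast co-cultures (human skin primary cells), 24 h post-dose. Gain or loss of signal fitted relative to DMSO.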

Read-out in assay [20]: Matrix Metallopeptidase 1 (MMP1), MMP1 (gene 4312)
Kind of assay: BSK_hDFCGF_MMP1: BioMAP Diversity Plus: hDFCGF Assay for Matrix Metallopeptidase 1 (MMP1) Biomarker Activity (AID 2283064). As to conditions: primary human foreskin fibroblasts; actives raise or lower the signal. An outline of the steps:
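MMP1 levels quantified by ELISA 24 h after dosing human dermal fibroblast cultures, with parallel SRB total-protein staining for overt cytotoxicity. Data fitted in both directions against DMSO baseline.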

The term AC50 denotes the concentration at which the activity in the assay is half-maximal.

The structures appear in SMILES notation. The source made the active and inactive calls. The calls were made as follows: active = hit-call score of the fitted dose curve at least 0.9, where 1 is the maximum; inactive = score below 0.9.

`c1ccc2cc3c(ccc4ccccc43)cc2c1`: the result in assay [1], in [2], in [3], in [4], in assay [5] and in assay [6] was inactive. Further, the result in assay [7], in assay [8], in [9], in assay [10], in assay [11] and in assay [12] was inactive. Also, the result in assay [13], in assay [14], in [15], in assay [16], in [17] and in [18] was inactive. The outcome in assay [19] was inactive.
`CCC(C)(C)C1CCC(O)CC1` (stereo unspecified): the result in assay [1], in assay [2], in assay [3], in [4], in [5] and in assay [6] was inactive. Also, the outcome in [7], in assay [8], in assay [9], in [10], in [11] and in assay [12] was inactive. In addition, the outcome in [13], in assay [14], in assay [15], in assay [17], in assay [18] and in assay [19] was inactive. The AC50 in assay [16] is 32.8 µM (active).
Consider `CC(O)CO` (stereo unspecified), for which the result in assay [1], in assay [2], in assay [3], in assay [4], in [5] and in assay [6] was inactive. In addition, the outcome in assay [7], in assay [8], in assay [9], in assay [10], in assay [11] and in assay [12] was inactive. For the same compound, the outcome in [13], in [14], in assay [15], in assay [16], in assay [17] and in assay [18] was inactive. The outcome in assay [19] was inactive.
As for `CC(=O)CC(C)(C)O`, the outcome in assay [1], in assay [2], in [3], in assay [4], in [5] and in assay [6] was inactive. Moreover, the result in assay [7], in [8], in assay [9], in assay [10], in assay [11] and in assay [12] was inactive. For the same compound, the outcome in [20], in [13], in [14], in assay [15], in assay [16] and in [17] was inactive. The result in assay [18] and in assay [19] was inactive.
With `O=c1c(-c2ccc(O)cc2)coc2cc(O)ccc12`, the result in assay [1], in [2], in assay [3], in [4], in assay [5] and in [6] was inactive. Also, the outcome in assay [7], in assay [8], in assay [9], in assay [10], in assay [11] and in assay [12] was inactive. For the same compound, the outcome in [13], in assay [14], in assay [15], in assay [16], in assay [17] and in [18] was inactive. Further, in assay [19], the outcome was inactive.
